The list is not random: actives were taken first. Their share in the collection is about 1.4%.
MmCpn inh: inhibitors of Methanococcus maripaludis chaperonin TRiC (MmCpn); Potency, µM (titrated, usually from 76.9 µM), actives largely listed as inhibitors; 0.031% of 330,000 active; AID 504842; purified Mm-Cpn ATPase, ADP Transcreener TR-FRET; note: nearly all actives have a fitted effect of over 80% in size
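Eu-cryptate anti-ADP/ADP-d2 competition gives a ratio inversely related to ADP. Enzyme at 25 nM was pre-exposed to compound for 10 min, then given 10 uM ATP for 30 min, 37°C throughout.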
ALOX12 inh: ALOX12 (human) lipoxygenase inhibition | purified 12hLO, xylenol orange hydroperoxide absorbance | Potency, µM (highest dose often 108 µM), most hits filed as inhibitors | 1.1% of 580,000 active
Target sequence (P18054 whole entry, looked up): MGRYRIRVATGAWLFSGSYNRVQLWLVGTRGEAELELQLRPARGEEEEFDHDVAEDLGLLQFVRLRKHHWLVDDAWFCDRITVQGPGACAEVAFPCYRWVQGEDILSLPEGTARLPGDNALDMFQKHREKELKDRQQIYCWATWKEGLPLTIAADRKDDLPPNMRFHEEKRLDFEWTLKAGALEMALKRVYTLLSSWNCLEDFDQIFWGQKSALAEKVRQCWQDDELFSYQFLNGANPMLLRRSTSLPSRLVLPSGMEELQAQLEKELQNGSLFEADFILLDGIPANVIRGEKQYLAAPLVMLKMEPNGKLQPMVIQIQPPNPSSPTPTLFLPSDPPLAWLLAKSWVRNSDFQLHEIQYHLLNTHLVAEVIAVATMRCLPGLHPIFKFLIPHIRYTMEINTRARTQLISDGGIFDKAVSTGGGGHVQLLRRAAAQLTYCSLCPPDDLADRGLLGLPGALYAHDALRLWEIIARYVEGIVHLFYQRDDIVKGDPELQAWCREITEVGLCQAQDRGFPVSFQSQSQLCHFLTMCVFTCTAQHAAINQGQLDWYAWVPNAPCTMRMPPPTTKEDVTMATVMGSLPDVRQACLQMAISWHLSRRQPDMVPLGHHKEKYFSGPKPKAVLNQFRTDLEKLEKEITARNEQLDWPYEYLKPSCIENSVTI
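Hydroperoxide product was detected by ferrous iron/xylenol orange as the 573 to 405 nm absorbance ratio. Arachidonic acid at 40 uM (final) was turned over for 30 min at room temperature by 150 nM human 12hLO, pH 7.0 Hepes buffer, after 15 min compound preincubation.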
ASM inhibitor: human S-ASM enzyme inhibition. P17405. placental ASM, HMU-PC fluorogenic substrate, 60 min. Potency, µM (highest dose often 57.5 µM), hits mostly inhibitors. 0.006% of 340,000 active. AID 504937
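Human placenta-derived ASM enzyme was preincubated with compound for 10 minutes at room temperature, then given fluorogenic substrate HMU-PC0 (9 uM final) for 60 minutes at 37 °C; a pH 10 stop preceded fluorescence reading at Ex 386/Em 447 nm.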
p53 reactivator: mutant p53 re-activation in reporter cells; H1299 p53-A138V BP100-luciferase reporter, luminescence, 24 h; Potency, µM (series often up to 92.2 µM), most hits filed as activators; 0.063% of 320,000 active; note: nearly all actives have a fitted effect of over 45% in size
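p53-null H1299 cells stably carrying temperature-sensitive p53-A138V and a BP100-luciferase reporter were pinned with compounds (4-point, 1:5 series) and held 24 hrs at 37 deg C. Luminescence was read 10 min after detection reagent.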
CCT modulator: cytosolic chaperonin activity modulation | purified chaperonin ATPase assay, HTRF ADP detection, 30 min | AID 651819 | 0.3% of 360,000 active | activity change, % (concentration not given with the values), hits read low; in the data active = activity change below about -30%
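Enzyme 40 or 20 nM (batch-dependent) in Tris pH 7.4/KCl/MgCl2/DTT; cpd 76 uM single point; ATP 10 uM; 30 min 37 °C; Transcreener ADP HTRF detection, 30 min RT; ratio 665/615.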
PINK1 modulator: PINK1 expression modulation. PINK1 immunofluorescence, high-content cytometry, 24 h. Potency, µM (series often up to 76.6 µM), most hits filed as activators. 0.2% of 410,000 active; active = well fitted activation curve with a large enough effect; inconclusive = small, poorly fitted or top-dose-only effect; cell line not stated here; note: nearly all actives have a fitted effect of over 65% in size
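Fluorescence from anti-PINK1 antibody, together with nuclear and cell stains, was scanned on a laser-scanning cytometer. Before staining, stable-line cells were incubated 24 hours with compounds at 5 concentrations; primary antibody 12 h at 10 degrees C.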
A number is an active result; - = inactive; ? = inconclusive; . = not tested or not shown; ! = not active in a repeat; [ ] = dose if it differs, or a comment. Unless noted, calls come from the whole dose curve; as a rule, active = well fitted curve in the direction sought with a large enough effect; inconclusive = small, poorly fitted or top-dose-only effect, or another doubt; inactive = no such curve, though single readings can be large; an effect the other way counts as inactive or inconclusive.

SMILES | MmCpn inh | ALOX12 inh | ASM inhibitor | p53 reactivator | CCT modulator | PINK1 modulator
CN(C)C1(CN=Cc2cc(Cl)cc([N+](=O)[O-])c2O)CCCCC1 | - | 18µM | - | - | - | -
Fc1ccc(N/N=C/c2ccccc2Cl)c(F)c1 | . | 3.2µM | . | . | . | .
O=C1c2ccccc2C(=O)c2c1ccc(O)c2O | . | 2.28µM! | - | . | - | -
CCC(=O)N1CCN(c2oc(/C=C/c3ccc(Cl)cc3)nc2C#N)CC1 | . | - | . | . | . | .
Nc1cc(C(F)(F)F)ccc1NCCc1ccccn1 | - | - | - | - | -107 | -
CCc1ccc(C2CC(=O)N3CN(Cc4ccccc4)CSC3=C2C#N)cc1 (centres undefined) | . | 3.2µM | . | . | . | .
O=C(Nc1ccc(CN2CCCCC2)cc1)Nc1ccccc1Cl | - | - | - | - | - | -
COc1cccc(-c2cc(C3CCN(C(=O)Nc4cc(Cl)ccc4C)CC3)[nH]n2)c1 | . | - | . | . | . | .
CCCCc1c(C)c(C#N)c2[nH]c3ccccc3n2c1=O | ? | - | - | - | - | 40µM
O=C(NCCN1CCC(n2c(=O)[nH]c3ccccc32)CC1)c1ccc(Cl)c(Cl)c1 | . | 31.6µM | . | . | - | -
Cc1cc(C)cc(C(=O)NC(=S)Nc2ccc(Cc3ccncc3)cc2)c1 | - | 45µM | - | - | - | -
Cc1ccccc1-c1nc(-c2ccccc2OCC(=O)N2CCCC(C)C2)no1 (centres undefined) | . | - | . | . | . | .
O=C(OCCC12CC3CC(CC(C3)C1)C2)c1ccc(NCc2cc(O)ccc2O)cc1 | . | 5.6µM | - | . | - | -
CCN(CC)CCn1c2c(c(SCC(=O)Nc3ccccc3Cl)nc1=O)CCC2 | - | - | - | - | -34 | -
CN(C)S(=O)(=O)c1cccc(NC(=S)N/N=C/c2cccc(O)c2)c1 | - | - | - | - | - | -
S=c1[nH]nc(-c2ccccc2)n1/N=C/C=C/c1ccco1 | - | 40µM | - | - | - | -
O=Cc1c[nH]c2cc(Br)ccc12 | . | - | . | . | . | .
Cc1cc(N2CCCC2)ccc1NC(=O)COc1ccccc1 | - | ? | - | - | - | -
Cc1ccc(C)c(-c2csc(NC(=O)c3cc(C)no3)n2)c1 | . | - | . | . | . | .
CCc1nnc(Cn2cnc3scc(-c4ccc(Cl)cc4)c3c2=O)o1 | . | - | . | . | . | .
Cc1cccc(OCC(=O)N2CCN(C(=O)CCC3CCCC3)CC2)c1 | - | - | - | - | - | -
CCOC(=O)C1=C(O)/C(=C/c2ccc(-c3ccccc3C(=O)O)o2)SC1=Nc1ccc(C)cc1 | - | ? | - | - | - | -
O=C1N=c2ccc(Br)cc2=C1c1sc(=S)n(NS(=O)(=O)c2ccccc2)c1O | - | 35µM | - | - | - | -
N#Cc1ccccc1-c1ccc2ncnc(NCc3cccs3)c2c1 | . | 12.6µM | . | . | . | -
CC(C)c1cccc(-c2csc(C(O)c3ccco3)n2)c1 (centres undefined) | . | 14µM | . | . | - | -
SMILES | MmCpn inh | ALOX12 inh | ASM inhibitor | p53 reactivator | CCT modulator | PINK1 modulator
NC1=NC[C@H](c2ccccc2)N1CCCCC1CCCCC1 | - | ? | - | - | - | -
COc1cccc(C(=O)NCCN2CCN(c3ccccc3)CC2)c1 | - | 16µM | - | . | - | -
CC(=O)Nc1c(C)cccc1C(C)C | . | - | . | . | . | .
Cc1cccc(C(=O)NCCc2c[nH]c3ccc(C)cc23)c1 | . | - | . | . | . | .
Cc1ccc(-c2cc(C(=O)NC3CC3)c3ccccc3n2)o1 | . | 13µM | . | . | . | .
Cn1c(=O)n(CC(=O)NCc2nnc3n2CCCCC3)c2ccccc21 | . | - | . | . | . | .
CNS(=O)(=O)c1ccc2c3c(cccc13)C(=O)N2C | - | 8.9µM | - | - | - | -
Cc1cc(C)c2nc(NNC(=O)c3ccc(S(=O)(=O)N4CC(C)CC(C)C4)cc3)sc2c1 (centres undefined) | - | 6.3µM | - | ? | - | -
COc1ccc(C2CC(=O)N3CN(Cc4ccccc4)CSC3=C2C#N)c(OC)c1 (centres undefined) | . | 5.6µM | . | . | . | .
CNC(=S)N1CCN(c2c(F)cc3c(=O)c(C(=O)O)cn(C4CC4)c3c2OC)CC1C (centres undefined) | - | ? | - | - | - | -
S=c1[nH]nc(-c2cc(-c3ccccn3)nc3ccccc23)o1 | - | - | - | - | - | -
CC(=O)N1CCC(C(=O)N2CCC3(CC2)NC(=O)N(c2ccccc2)N3)CC1 | . | 1.6µM | . | . | . | .
O=C(O)CSc1cc(NS(=O)(=O)c2ccc(Cl)cc2)c2ccccc2c1O | - | 2.8µM | ? | - | - | -
CCCCCCCCSCCCCC(=O)O | . | - | . | . | . | .
COc1cccc(S(=O)(=O)N2CCCN(C)c3ccccc32)c1 | . | 22µM | . | . | . | .
COc1ccc(-c2nc(C3CC3)nc3c2CN(C(=O)c2ccccn2)CC3)cc1 | . | -[6.33 µM] | . | . | . | .
Cc1ccc(-n2cccc2CC(=O)NC(C)c2ccccn2)cc1 (centres undefined) | . | - | . | . | . | .
Cc1ccc(Cn2c(C3CCN(C(=O)c4ccc(C#N)cc4)CC3)n[nH]c2=O)cc1 | . | 6.3µM | . | . | . | .
COc1ccc2c(=O)cc(-c3ccccc3)oc2c1 | . | - | . | . | . | .
CCC1(C)CC(C(N)=S)CCO1 (centres undefined) | - | 8.9µM | - | - | - | -
S=c1[nH]cc2cnccn12 | . | 8.9µM | . | . | - | -
CC(C)Sc1ccc2nn(CC(=O)Nc3ccccc3F)c(=O)n2n1 | . | - | . | . | . | .
N#C/C(=C\C1CC=CCC1)C(=O)NCc1ccccc1 (centres undefined) | . | - | . | . | . | .
O=C(Cc1cccc2ccccc12)N/N=C/c1ccsc1 | . | - | . | . | . | .
O=C(N/C(=C/c1cccc(Br)c1)c1nc(=S)[nH][nH]1)c1ccccc1 | - | 35µM | - | - | - | -
SMILES | MmCpn inh | ALOX12 inh | ASM inhibitor | p53 reactivator | CCT modulator | PINK1 modulator
Cc1cc2oc(=O)cc(CN3CCCC3)c2cc1Cl | . | 6.3µM | . | . | - | -
COCCNC(=O)CN1C(=O)NC2(CCCc3cc(OC)ccc32)C1=O (centres undefined) | - | - | - | - | -36 | -
CC(C)c1cccc(O)c(=O)c1 | - | 14µM! | - | - | - | -
O=C(/C=C/c1cccs1)Nc1nc(-c2ccccc2)cs1 | - | - | - | - | - | -
CC(C)(C)c1cc(Cc2cc(C(C)(C)C)c(O)c(C(C)(C)C)c2)cc(C(C)(C)C)c1O | . | - | . | . | . | .
O=C(Cn1cc(S(=O)(=O)Cc2ccccc2F)c2ccccc21)NCc1ccccc1Cl | . | ? | . | . | . | -
COc1cc(C(=O)Nc2sc3ccccc3c(=O)c2-c2ccc3c(c2)OCO3)cc(OC)c1OC | . | - | . | . | . | .
CCN(CC)c1ccc(/C=N/NS(=O)(=O)c2ccc(C)c([N+](=O)[O-])c2)cc1 | - | ? | - | - | - | -
COc1ccc(C(CNC(=O)c2nn(C)c(=O)c3ccccc23)N(C)C)cc1 (centres undefined) | . | - | . | . | . | .
O=C(NC1CCCN(c2cc(-c3ccc(F)cc3)[nH]n2)C1)c1ccc(F)c(F)c1 (centres undefined) | . | - | . | . | . | .

Bioassay records from PubChem.
